Reference: PubChem BioAssay (Tox21)
“And” between values parts separate entries of the source, which are not always exact repeats. Identical values can stand only once. Inconclusive results are not listed. A call without a number means that no potency is given here. Some structures have more than one record in an assay (separate samples or runs), and their calls can disagree. The source made the active and inactive calls. Unless noted, calls come from the whole dose curve; as a rule, active = well fitted curve in the direction sought with a large enough effect in the repeat runs; inconclusive = weak or mixed curves; inactive = no such curve, though single readings can be large; an effect the other way counts as inactive or inconclusive.

Columns and labels:
[1] = qHTS assay to identify small molecule antagonists of the estrogen receptor alpha (ER-alpha) signaling pathway using the BG1 cell line in the presence of 0.1 nM 17-beta-estradiol - cell viability counter screen (AID 1259241); note: nearly all actives have a fitted effect of over 40% in size; note: potency is the fitted concentration of half-maximal effect
Outline: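 Cells were plated and left 24 hr, compounds in DMSO were pinned in, 17beta-estradiol was added to 0.1 nM final, and after 22 hr CellTiter-Fluor reagent was added for 30 min before fluorescence was read.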

[2] = qHTS assay to identify small molecule antagonists of the androgen receptor (AR) signaling pathway using the MDA cell line in the presence of 0.5 nM R1881 - cell viability counter screen (AID 1259242); note: nearly all actives have a fitted effect of over 45% in size; note: potency is the fitted concentration of half-maximal effect
Outline: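 qHTS format. MDA-kb2 (MMTV-luc, AR/GR responsive) + cpd + 0.5 nM R1881 final, 16 hr 37C/0% CO2 → CellTiter-Fluor 30 min → fluorescence intensity.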

[3] = target: Estrogen receptor (Homo sapiens) (UniProt P03372); assay: qHTS assay to identify small molecule antagonists of the estrogen receptor alpha (ER-alpha) signaling pathway using the BG1 cell line in the presence of 0.1 nM 17-beta-estradiol (AID 1259244); note: nearly all actives have a fitted effect of over 50% in size; note: potency is the fitted concentration of half-maximal effect
Outline: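 Reporter is a stably transfected luciferase under four estrogen responsive elements in VM7Luc4E2 cells expressing native full-length ER-alpha; inhibition of 0.1 nM (final) 17beta-estradiol-driven signal over 22 h is read by luminescence.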

[4] = qHTS assay to identify small molecule HDAC inhibitors (AID 1259364); note: potency is the fitted concentration of half-maximal effect;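 note: wild-type HCT-116 cells with endogenous class I/II HDAC activity; nearly all actives have a fitted effect of over 45% in size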
Outline: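 Quantitative high-throughput format: overnight-seeded HCT-116 cells got compounds for 2 hr at 37C; HDAC-Glo I/II reagent added, 30 min RT, luminescence measured.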

[5] = qHTS assay to identify small molecule HDAC inhibitors - cell viability counter screen (AID 1259365); note: nearly all actives have a fitted effect of over 50% in size; note: potency is the fitted concentration of half-maximal effect
Outline: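 Counter screen in wild-type HCT-116 cells: compounds dissolved in DMSO are pin-transferred onto overnight-plated cells and left 2hr at 37C. ATP-based CellTiter-Glo luminescence then measures viable cells.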

[6] = qHTS assay to identify small molecule agonists of the sonic hedgehog signaling (Shh) pathway - cell viability counter screen (AID 1259366); note: nearly all actives have a fitted effect of over 50% in size; note: potency is the fitted concentration of half-maximal effect
Outline: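 Cells are plated at 2,000 per well and left 4hr at 37C, 5% CO2 before compound addition. After 23hr of treatment, CellTiter-Fluor reagent is added for 1hr at 37C and fluorescence is measured.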

[7] = qHTS assay to identify small molecule antagonists of the sonic hedgehog signaling (Shh) pathway - cell viability counter screen (AID 1259367); note: nearly all actives have a fitted effect of over 55% in size; note: potency is the fitted concentration of half-maximal effect
Outline: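 Fluorescence read-out (CellTiter-Fluor, 1 hr at 37C) taken after 23 hr compound treatment of 3T3 Gli1-Luc cells stimulated with conditioned medium. Cells were seeded at 2,000 per well and pre-incubated 4 hr.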

[8] = qHTS assay to identify small molecule agonists of the sonic hedgehog signaling (Shh) pathway (AID 1259368; calls by dose curve;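 note: NIH/3T3-derived 3T3Gli1-Luc cells carrying a stable Gli1-driven firefly luciferase reporter; series mostly up to about 92 µM; nearly all actives have a fitted effect of over 15% in size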)
Outline: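 Quantitative high-throughput format using a Gli1-driven firefly luciferase reporter line derived from NIH/3T3 cells. After a 24 hr compound treatment at 37 C and 5% CO2, luminescence reported Gli1 response element activity.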

[9] = qHTS assay to identify small molecule antagonists of the sonic hedgehog signaling (Shh) pathway (AID 1259369; calls by dose curve; note: nearly all actives have a fitted effect of over 45% in size; note: potency is the fitted concentration of half-maximal effect)
Outline: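 Stable Gli1-Luc reporter NIH/3T3 clone; quantitative HTS in stimulated mode with conditioned medium. Luminescence measured after 24hr compound treatment at 37 C.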

[10] = qHTS assay to identify small molecule agonists of the androgen receptor (AR) signaling pathway in the presence of an antagonist - cell viability counter screen (AID 1259379); note: nearly all actives have a fitted effect of over 25% in size; note: potency is the fitted concentration of half-maximal effect
Outline: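 Nilutamide-containing (3.0uM final) MDA-kb2 cultures, 3,000 cells/well, were treated with compounds across 15 concentrations. After 16 hr at 37C with no CO2, cell viability was determined by CellTiter-Fluor fluorescence in the luciferase assay wells.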

[11] = qHTS assay to identify small molecule agonists of the estrogen receptor beta (ER-beta) signaling pathway - cell viability counter screen (AID 1259380); note: nearly all actives have a fitted effect of over 30% in size; note: potency is the fitted concentration of half-maximal effect
Outline: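 Steps: plate ER-beta-UAS-bla HEK293T cells, rest 6 hr; add compounds in DMSO; incubate 16 hr at 37C, 5% CO2; add FRET substrate 2 hr; add CellTiter-Glo, wait 30 min at room temperature; read luminescence.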

[12] = qHTS assay to identify small molecule antagonists of the estrogen receptor beta (ER-beta) signaling pathway - cell viability counter screen (AID 1259382); note: nearly all actives have a fitted effect of over 55% in size; note: potency is the fitted concentration of half-maximal effect
Outline: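 Viability is scored by CellTiter-Glo luminescence (30 min, room temperature) in ER-beta-UAS-bla HEK293T wells already read for reporter fluorescence. Compound exposure lasts 16 hr at 37C alongside 1nM 17-beta-estradiol in charcoal-stripped serum medium.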

[13] = target: Estrogen receptor (Homo sapiens) (UniProt P03372); assay: qHTS assay to identify small molecule agonists of the estrogen receptor alpha (ER-alpha) signaling pathway in the presence of an antagonist (AID 1259383; calls by dose curve; note: top concentration of the series differs between compounds; nearly all actives have a fitted effect of over 15% in size)
Outline: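 Readout was ERE-driven luciferase luminescence in VM7Luc4E2 cells, which express full-length ER-alpha endogenously. Compounds were tested at 15 concentrations for 22hr alongside 10.0nM ICI-182,780 (final concentration).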

[14] = qHTS assay to identify small molecule agonists or antagonists of the thyroid stimulating hormone receptor (TSHR) signaling pathway - wild type cell line counter screen (AID 1259384; calls by dose curve)
Outline: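 Wild-type Hek293 cells, 800/well, 18 h at 37C, then compound with Ro20-1724 for 30 min RT. cAMP by HTRF (cAMP-d2/anti-cAMP cryptate), 1 h RT, fluorescence read. 15 concentrations, triplicates.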

[15] = target: Thyrotropin receptor (Homo sapiens) (UniProt P16473); assay: qHTS assay to identify small molecule antagonists of the thyroid stimulating hormone receptor (TSHR) signaling pathway (AID 1259385; calls by dose curve; note: nearly all actives have a fitted effect of over 20% in size; note: potency is the fitted concentration of half-maximal effect)
Outline: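 TSHR-HEK293 cells (800/well) plated 18 h, then compounds with Ro20-1724 and TSH at 1.5 ng/mL final, 30 min at room temperature. cAMP quantified by HTRF (cAMP-d2/anti-cAMP-cryptate, 1 h); 15 concentrations in triplicate.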

[16] = qHTS assay to identify small molecule agonists of the estrogen receptor alpha (ER-alpha) signaling pathway in the presence of an antagonist - cell viability counter screen (AID 1259386);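 note: cells exposed to compounds for 22 h at 37 °C before the viability read; nearly all actives have a fitted effect of over 30% in size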; note: potency is the fitted concentration of half-maximal effect
Outline: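 In this counter screen, compound effects on VM7Luc4E2 viability were tested in the presence of the antagonist ICI-182,780 at 10.0nM final. Compounds were dosed at 15 concentrations, exposure lasted 22hr, and the CellTiter-Fluor signal was read.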

[17] = qHTS assay to identify small molecule phospholipidosis (PLD) inducers (AID 1259344; active = well fitted curve in the direction sought with a large enough effect; an effect the other way counts as inactive or inconclusive)
Outline: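 Read-out is LipidTOX Red fluorescence (ex 595/em 615) imaged in HepG2 cells after 24 h compound exposure at 37 C, with Hoechst nuclear counterstain (ex 352/em 461) allowing per-cell normalisation.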

[18] = target: Androgen receptor (Homo sapiens) (UniProt P10275); assay: qHTS assay to identify small molecule agonists of the androgen receptor (AR) signaling pathway in the presence of an antagonist (AID 1259381; calls by dose curve; note: nearly all actives have a fitted effect of over 15% in size)
Outline: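 Reporter-gene luminescence from MDA-kb2 cells exposed 16hr at 37C (0% CO2) to 15-point compound titrations with 3.0uM final nilutamide as AR antagonist.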

[19] = target: Estrogen receptor beta (Homo sapiens) (UniProt Q92731); assay: qHTS assay to identify small molecule agonists of the estrogen receptor beta (ER-beta) signaling pathway (AID 1259377; active = well fitted activation curve with a large enough effect in the signal ratio in the repeat runs, not every such curve was filed as active; the % refers to the signal ratio)
Outline: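 Agonist mode cell assay in GripTite HEK293T cells expressing an ER-beta fusion that drives beta-lactamase from an Upstream Activator Sequence; 16 hr compound exposure at 37C, then 2 h LiveBLAzer B/G FRET substrate at room temperature, fluorescence read-out.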

[20] = target: Estrogen receptor beta (Homo sapiens) (UniProt Q92731); assay: qHTS assay to identify small molecule antagonists of the estrogen receptor beta (ER-beta) signaling pathway (AID 1259378; active = well fitted inhibition curve with a large enough effect in the signal ratio in the repeat runs, not every such curve was filed as active; the % refers to the signal ratio)
Outline: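 ER-beta-UAS-bla HEK293T cells in 2% charcoal-stripped FBS medium treated with compound plus 1nM final 17-beta-estradiol for 16 hr at 37C. Beta-lactamase reporter read by FRET substrate fluorescence after 2 hours at room temperature.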

Chain of Estrogen receptor (Homo sapiens) (P03372 whole entry, looked up): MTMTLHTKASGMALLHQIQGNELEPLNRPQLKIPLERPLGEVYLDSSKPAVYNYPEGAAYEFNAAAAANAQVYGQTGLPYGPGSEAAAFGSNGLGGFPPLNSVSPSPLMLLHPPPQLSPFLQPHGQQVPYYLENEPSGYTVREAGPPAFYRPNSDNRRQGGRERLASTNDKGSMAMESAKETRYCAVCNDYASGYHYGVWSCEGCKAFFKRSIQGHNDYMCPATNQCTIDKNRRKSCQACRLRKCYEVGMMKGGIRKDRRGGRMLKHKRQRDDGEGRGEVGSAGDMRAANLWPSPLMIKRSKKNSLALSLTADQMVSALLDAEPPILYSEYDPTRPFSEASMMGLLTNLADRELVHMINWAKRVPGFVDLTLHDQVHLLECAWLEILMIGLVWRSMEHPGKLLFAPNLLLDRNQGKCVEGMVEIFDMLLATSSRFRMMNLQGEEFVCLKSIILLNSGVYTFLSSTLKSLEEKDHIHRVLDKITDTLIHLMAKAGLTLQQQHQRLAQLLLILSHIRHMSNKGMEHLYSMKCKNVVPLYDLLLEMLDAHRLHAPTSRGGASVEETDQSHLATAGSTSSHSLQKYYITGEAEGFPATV
Chain of Thyrotropin receptor (Homo sapiens) (P16473 whole entry, looked up): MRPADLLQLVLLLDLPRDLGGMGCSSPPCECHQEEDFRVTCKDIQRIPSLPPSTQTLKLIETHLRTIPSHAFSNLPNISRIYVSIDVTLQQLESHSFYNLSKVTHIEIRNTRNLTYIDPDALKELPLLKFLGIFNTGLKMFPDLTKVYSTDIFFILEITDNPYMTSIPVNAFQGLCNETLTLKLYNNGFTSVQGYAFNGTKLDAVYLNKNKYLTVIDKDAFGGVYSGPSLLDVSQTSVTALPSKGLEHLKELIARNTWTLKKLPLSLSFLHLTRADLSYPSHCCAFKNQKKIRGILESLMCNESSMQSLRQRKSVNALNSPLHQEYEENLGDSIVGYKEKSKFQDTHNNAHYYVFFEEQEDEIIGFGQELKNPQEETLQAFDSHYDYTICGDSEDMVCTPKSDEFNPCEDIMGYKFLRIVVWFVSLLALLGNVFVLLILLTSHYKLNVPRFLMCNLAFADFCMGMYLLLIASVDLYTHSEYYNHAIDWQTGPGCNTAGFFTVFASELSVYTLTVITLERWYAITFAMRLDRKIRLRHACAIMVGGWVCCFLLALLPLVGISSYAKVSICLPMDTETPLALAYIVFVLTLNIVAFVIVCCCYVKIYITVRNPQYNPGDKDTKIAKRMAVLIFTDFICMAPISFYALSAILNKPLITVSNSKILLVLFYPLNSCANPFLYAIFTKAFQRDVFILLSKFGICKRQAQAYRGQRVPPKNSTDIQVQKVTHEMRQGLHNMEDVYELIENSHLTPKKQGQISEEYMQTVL
Chain of Estrogen receptor beta (Homo sapiens) (Q92731 whole entry, looked up, the tested form may be a part): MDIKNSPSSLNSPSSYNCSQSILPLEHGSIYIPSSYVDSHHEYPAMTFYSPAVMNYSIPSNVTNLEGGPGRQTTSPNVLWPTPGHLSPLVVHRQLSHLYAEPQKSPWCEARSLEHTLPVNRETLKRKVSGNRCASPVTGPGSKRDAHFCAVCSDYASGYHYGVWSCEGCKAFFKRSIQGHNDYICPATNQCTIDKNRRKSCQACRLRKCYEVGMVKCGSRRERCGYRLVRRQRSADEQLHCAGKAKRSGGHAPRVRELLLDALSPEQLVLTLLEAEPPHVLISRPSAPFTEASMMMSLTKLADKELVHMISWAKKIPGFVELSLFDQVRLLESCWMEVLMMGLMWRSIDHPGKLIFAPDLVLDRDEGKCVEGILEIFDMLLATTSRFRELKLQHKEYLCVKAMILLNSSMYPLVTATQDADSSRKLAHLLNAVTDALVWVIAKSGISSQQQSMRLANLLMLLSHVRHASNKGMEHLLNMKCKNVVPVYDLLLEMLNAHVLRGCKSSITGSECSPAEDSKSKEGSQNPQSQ
Chain of Androgen receptor (Homo sapiens) (P10275 whole entry, looked up): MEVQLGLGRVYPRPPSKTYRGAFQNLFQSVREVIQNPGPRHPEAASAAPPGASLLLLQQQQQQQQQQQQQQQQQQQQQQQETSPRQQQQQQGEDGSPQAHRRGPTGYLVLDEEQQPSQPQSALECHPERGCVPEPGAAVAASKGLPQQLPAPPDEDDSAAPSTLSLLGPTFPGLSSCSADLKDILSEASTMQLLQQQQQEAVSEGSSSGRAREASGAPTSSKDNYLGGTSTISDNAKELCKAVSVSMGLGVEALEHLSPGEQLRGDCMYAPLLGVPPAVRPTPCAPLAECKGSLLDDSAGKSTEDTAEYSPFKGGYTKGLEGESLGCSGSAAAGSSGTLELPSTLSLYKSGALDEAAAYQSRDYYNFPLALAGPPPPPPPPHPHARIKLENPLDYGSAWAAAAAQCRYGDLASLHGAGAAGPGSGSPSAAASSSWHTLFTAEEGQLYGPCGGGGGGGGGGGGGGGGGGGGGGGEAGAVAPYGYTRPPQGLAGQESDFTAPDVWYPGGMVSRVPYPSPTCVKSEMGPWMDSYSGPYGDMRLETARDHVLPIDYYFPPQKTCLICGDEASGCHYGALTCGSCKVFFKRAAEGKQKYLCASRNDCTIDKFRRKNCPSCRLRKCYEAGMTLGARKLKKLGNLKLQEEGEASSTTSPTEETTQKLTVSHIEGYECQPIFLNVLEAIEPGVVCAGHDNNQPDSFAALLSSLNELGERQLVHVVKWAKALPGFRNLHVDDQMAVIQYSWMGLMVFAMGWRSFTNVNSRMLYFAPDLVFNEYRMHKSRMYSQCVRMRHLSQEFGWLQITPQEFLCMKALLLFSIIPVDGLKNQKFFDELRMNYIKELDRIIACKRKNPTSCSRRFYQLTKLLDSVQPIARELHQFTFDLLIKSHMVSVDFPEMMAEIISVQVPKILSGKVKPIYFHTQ

Compound	Potency [1]	Potency [2]	Potency [3]	Potency [4]	Potency [5]	Potency [6]	Potency [7]	Potency [8]	Potency [9]	Potency [10]	Potency [11]	Potency [12]	Potency [13]	Potency [14]	Potency [15]	Potency [16]	outcome [17]	outcome [18]	Potency [19]	Potency [20]
CCC[CH2][Sn]([Cl])([CH2]CCC)[CH2]CCC	7.71 µM (active) and 6.11 µM (active)	1.09 µM (active) and 686 nM (active)	487 nM (active) and 433 nM (active)	inactive	19.4 µM (active) and 17.2 µM (active)	217 nM (active) and 386 nM (active)	487 nM (active) and 770 nM (active)	inactive	307 nM (active)	687 nM (active) and 1.54 µM (active)	1.22 µM (active) and 1.37 µM (active)	1.73 µM (active) and 1.93 µM (active)	inactive	inactive	12.2 µM (active)	10.9 µM (active) and 30.6 µM (active)				
CC(C)(C#N)N=NC(C)(C)C#N	inactive	inactive	inactive	inactive	inactive	inactive	inactive	inactive	inactive	inactive	inactive	inactive	inactive	inactive	inactive	inactive				
COP(=S)(OC)Oc1ccc(S(=O)(=O)N(C)C)cc1	inactive	inactive	inactive	inactive	inactive	inactive	inactive	inactive	inactive	inactive	inactive	inactive	inactive	inactive	inactive	inactive	inactive	inactive		
C[N+](C)(C)CC(=O)O	inactive	inactive	inactive	inactive	inactive		inactive	inactive	inactive	inactive	inactive	inactive	inactive			inactive	inactive			
CC[n+]1c(-c2ccccc2)c2cc(N)ccc2c2ccc(N)cc21	30.5 µM (active)	24.2 µM (active) and 13.3 µM (active)	27.2 µM (active) and 21.1 µM (active)	inactive	inactive		48.3 µM (active) and inactive		17100 nM (active)	24.2 µM (active) and 10.6 µM (active)	1.53 µM (active) and 1.06 µM (active)		inactive			48.3 µM (active) and 26.6 µM (active)	inactive			
COP(=S)(OC)Oc1ccc(Sc2ccc(OP(=S)(OC)OC)cc2)cc1	inactive	inactive	61.1 µM (active) and inactive	inactive	inactive	inactive	inactive	inactive	68.6 µM (active) and inactive	inactive	inactive	inactive	inactive	inactive	inactive	inactive	inactive	inactive	inactive	inactive
CSc1nc(NC(C)C)nc(NC(C)C)n1	inactive	inactive	inactive	inactive	inactive	inactive	inactive	inactive	766 nM (active)	inactive	inactive	inactive	inactive			inactive			inactive	inactive
CC1=C(C(=O)Nc2ccccc2)SCCO1	inactive	inactive	inactive	24.7 µM (active) and 27.3 µM (active)	inactive	inactive	inactive		inactive	inactive	inactive	inactive	inactive	inactive	inactive	inactive		inactive	inactive	inactive
CNC(=S)S	inactive	inactive	inactive	inactive	inactive	inactive	inactive	inactive	inactive	inactive	inactive	inactive	inactive	inactive	inactive	inactive				
C=C(C)C#N	inactive	inactive	inactive	inactive	inactive	inactive	inactive	inactive	inactive	inactive	inactive	inactive	inactive	inactive	inactive	inactive			inactive	inactive
CN(C)P(=O)(N(C)C)N(C)C	inactive	inactive	inactive	inactive	inactive	inactive	inactive		inactive	inactive	inactive	inactive	inactive	inactive	inactive	inactive			inactive	inactive
O=[N+]([O-])/N=C1\NCCN1Cc1ccc(Cl)nc1	inactive	inactive	inactive	inactive	inactive		inactive		inactive	inactive	inactive	inactive	inactive	inactive	inactive	inactive	inactive	inactive	inactive	inactive
O=C(O)c1nn(Cc2ccc(Cl)cc2Cl)c2ccccc12	inactive	inactive	inactive	inactive	inactive	inactive	inactive	inactive	inactive	inactive	27.1 µM (active) and 26.6 µM (active)		inactive	inactive	inactive	inactive	inactive	inactive		
